Assay outcomes (PubChem)
KLK7 zymogen act = proKLK7 (human) activation, primary screen; P49862; purified proKLK7, EDANS-DABCYL substrate fluorescence; 100% is mature enzyme control, 0% vehicle; activation, % at 7 µM; actives 0.9% (n = 370,000); AID 652039;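 active = activation above the mean of all tested compounds plus 3 SD, computed per campaign excluding outliers beyond control limits, cut at about 13% in these data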
Neddyl block = blocks human cullin neddylation; P61081+Q13564; TR-FRET cullin neddylation, biochemical; calls only at 25 µM; actives 0.58% (n = 360,000); AID 651699; in the data active = inhibition above about 36%
MBD2 DNA inh = MBD2-methylated oligo binding inhibition. Q9UBB5. TR-FRET, MBD2 binding to methylated oligonucleotide. inhibition, % at 4.4 µM. actives 0.31% (n = 370,000). AID 686964; in the data active = inhibition above about 13%
UHRF1 MBD2 ctr = blocks human UHRF1 binding to methylated DNA; Q96T88; UHRF1 binding to methylated oligo, TR-FRET; inhibition, % at 4.4 µM; actives 0.75% (n = 370,000); in the data active = inhibition above about 21%;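 note: UHRF1 SRA domain binding a hemimethylated CpG hairpin DNA probe; 0% = median of test compound wells and 100% = reference inhibitor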
Rin1-Abl PPI inh = inhibitors of human Rin1-Abl protein interaction. TR-FRET Rin1/Abl binding, biochemical. inhibition, % at 7.35 µM. actives 0.4% (n = 360,000); in the data active = inhibition above about 5%, passing the limit was not always enough
LEDGF integ inh = blocks HIV-1 LEDGF/p75-dependent DNA integration; TR-FRET IN-LEDGF/p75 DNA integration, Eu/Cy5; inhibition, % at 3.7 µM; actives 0.64% (n = 370,000); AID 743269;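 active = inhibition above the screen-wide mean plus 3 SD, cut at about 13% in these data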;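 note: signal is the Cy5 over europium emission ratio at 671 and 618 nm; 0% = plate median of compound wells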
IN multimer up = HIV-1 integrase multimerization activation, counter-screen. shares compounds with LEDGF integ inh. TR-FRET HIV-1 integrase multimerization, biochemical. activation, % at 7.7 µM. actives 17% (n = 2,000). AID 1053131; in the data active = activation above about 8.9%
TR-FRET interf = counter-screen for LEDGF/p75 integration inhibitors: TR-FRET optical interference | inhibition, % at 7.7 µM | AID 1053135 | 2,000 tested, under 10 active | shares compounds with LEDGF integ inh | TR-FRET optical interference counterscreen, HIV-1 IN multimerization;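 active = inhibition above the mean over all tested compounds plus 3 SD, which no compound reached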;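 note: 0% = integrase with antibodies and DMSO and 100% = antibodies without integrase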
IN-LEDGF confirm = confirmation of HIV-1 LEDGF/p75-dependent integration inhibitors | inhibition, % at 3.7 µM | TR-FRET LEDGF/p75-dependent HIV-1 integration, biochemical | AID 1053136 | actives 36% (n = 2,000) | shares compounds with LEDGF integ inh; in the data active = inhibition above about 14%
* = called active by the depositor; i = inactive; . = no result given. The list is not random: actives were taken first. Their share in the collection is about 3.1%.

SMILES | KLK7 zymogen act | Neddyl block | MBD2 DNA inh | UHRF1 MBD2 ctr | Rin1-Abl PPI inh | LEDGF integ inh | IN multimer up | TR-FRET interf | IN-LEDGF confirm
O=C(Nc1ccccc1)N1Cc2cc(Br)ccc2-n2nncc2C1 | 1 | . | 0 | -1 | . | 2 | . | . | .
COc1ccc(CN2C(=O)NC(=O)/C(=C\c3cc(OC)c(OC)c(OC)c3)C2=O)cc1 | 0 | i | -6 | -5 | 3 | -2 | . | . | .
COc1ccc(N2C(=O)NC(=O)/C(=C\c3ccc([N+](=O)[O-])s3)C2=O)cc1 | -1 | i | 1 | 5 | 5 | 18* | 1 | -3 | 33*
COc1ccc(-n2c(/C=C/c3ccc(O)c(OC)c3)nc3ccccc3c2=O)cc1 | -1 | i | -3 | -4 | 1 | -2 | . | . | .
O=C(CN1C(=O)[C@@H](Cc2c[nH]c3ccccc23)N=C(c2ccccc2)c2ccccc21)NC1CCCCC1 | 0 | . | -4 | -4 | . | 0 | . | . | .
NC(Cc1ccccc1Cl)c1nn[nH]n1 (stereo unspecified) | 1 | i | 0 | 0 | 1 | 3 | . | . | .
CN1C(=O)NC(=O)[C@]2(Cc3ccccc3N3CCN(c4ccccc4)CC32)C1=O (stereo partly specified) | 0 | i | 0 | 0 | 3 | 40* | 0 | -1 | 4
Cc1ccc(S(=O)(=O)Nc2cc(C(=O)N3CCC4(CC3)OCCO4)ccc2N2CCCCC2)cc1 | 1 | i | -2 | -1 | 3 | 16* | -1 | 2 | -1
COc1ccc(CN2Cc3cc(-c4ccc(OC)cc4)ccc3-n3nncc3C2)cc1 | 0 | i | 3 | 1 | -1 | 17* | 1 | -4 | -3
Cc1ccc(C(=O)NCCN2CCC3(CC2)C(=O)NCN3c2ccccc2)cc1 | 0 | . | -3 | -3 | . | 2 | . | . | .
COc1c(C)cc(C(=O)C2CCCN(C3CCOCC3)C2)cc1C (stereo unspecified) | 0 | i | 3 | -3 | -2 | -3 | . | . | .
COc1ccc(-c2cc(=Nc3ccccc3)c3cc(C)ccc3o2)cc1 | -14 | . | -4 | -4 | -1 | 0 | . | . | .
CCN1C(=O)C(=C/C=C/c2ccco2)C(=O)N(CC)C1=S | 1 | i | 6 | 30* | 1 | 39* | 2 | -8 | 51*
CCC(NC(=O)OCc1ccccc1)P(=O)(Oc1ccccc1)Oc1ccccc1 (stereo unspecified) | 1 | . | -6 | 1 | . | 1 | . | . | .
Nc1c(C(=O)NCCCc2ccccc2)c2nc3ccccc3nc2n1Cc1cccs1 | 0 | . | 1 | 10 | 5 | 26* | -2 | 8 | -3
O=C1NCN(c2ccccc2)C12CCN(C(CCc1ccccc1)c1nnnn1C1CCCCC1)CC2 (stereo unspecified) | 1 | i | 1 | -4 | 0 | -3 | . | . | .
Cc1oc(-c2ccc(F)cc2F)nc1CN1C[C@@H]2C[C@@H](C1)c1cccc(=O)n1C2 | 0 | i | -2 | 0 | -2 | 3 | . | . | .
CC(=O)c1ccc2c(c1)C1C(Cl)C(Sc3ccccc3[N+](=O)[O-])CC1C(C(=O)O)N2 (stereo unspecified) | -1 | i | 4 | 9 | 4 | 14* | 6 | -28 | 20*
Cc1cc(/C=C2/C(=O)NC(=O)N(Cc3ccco3)C2=O)c(C)n1-c1ccccc1 | 1 | i | 7 | 45* | 2 | 53* | 1 | -4 | 11
CN(C)[C@@H]1C(=O)C(C(N)=O)=C(O)[C@@]2(O)C(=O)C3=C(O)c4c(O)cccc4[C@@](C)(O)C3C[C@@H]12 (stereo partly specified) | -1 | i | -2 | 11 | 12 | 18* | 5 | -26 | 3
CC(C)c1ccc(N2C(=O)NC(=O)/C(=C\C=C\c3ccco3)C2=O)cc1 | 0 | . | 3 | 24* | . | 23* | 2 | -6 | 31*
CCCCOCCCn1c(N)c(C(=O)OCCOC)c2nc3ccccc3nc21 | -10 | . | 1 | -5 | -3 | 1 | . | . | .
Clc1cccc(CNCCc2ccc3c(c2)OCO3)c1 | 0 | i | 2 | 0 | 2 | 15* | 0 | 0 | -2
CCOc1cccc(N2C(=O)/C(=C/c3ccco3)C(=O)NC2=S)c1 | 1 | i | 12 | 50* | -1 | 22* | 9.8* | -49 | 76*
O=C1NC(=O)N(Cc2ccccc2)C(=O)/C1=C/C=C/c1ccco1 | 0 | i | -2 | 8 | 2 | 29* | 0 | 1 | 30*
SMILES | KLK7 zymogen act | Neddyl block | MBD2 DNA inh | UHRF1 MBD2 ctr | Rin1-Abl PPI inh | LEDGF integ inh | IN multimer up | TR-FRET interf | IN-LEDGF confirm
CC(C)OCCCNC(=O)c1c(N)n(CC2CCCO2)c2nc3ccccc3nc12 (stereo unspecified) | -35 | . | 6 | 10 | 10 | 29* | 0 | -1 | 8
COC(=O)C1=C(c2ccc(OC)c(OC)c2)C[C@@H]2CC[C@H]1N2C(=O)NCC1CC1 | 0 | i | -1 | 2 | -1 | 2 | . | . | .
O=[N+]([O-])c1cc(S(=O)(=O)c2ccc(O)c([N+](=O)[O-])c2)ccc1O | 0 | i | 3 | 42* | 1 | 17* | 28* | -141 | 27*
COCC(C)OC(=O)c1c(N)n(Cc2ccco2)c2nc3ccccc3nc12 (stereo unspecified) | 1 | . | -8 | -9 | -5 | 4 | . | . | .
Cc1cccc(OCCn2cccc2/C=C2/C(=O)NC(=O)N(Cc3ccco3)C2=O)c1 | 0 | i | 4 | 49* | -2 | 50* | 4 | -15 | 24*
COc1ccc(CN2Cc3cc(-c4ccccc4)ccc3-n3nncc3C2)cc1 | 0 | i | 5 | 1 | 2 | 12 | . | . | .
Cc1cc(O)c2c(C)c(CC(=O)N3C[C@H]4C[C@@H](C3)c3cccc(=O)n3C4)c(=O)oc2c1 | -6 | i | 2 | 4 | -7 | -1 | . | . | .
COc1ccc(CN2C(=O)NC(=O)/C(=C\c3ccco3)C2=O)cc1 | 0 | i | 3 | 13 | -1 | 14* | 6 | -21 | 18*
Cc1ccc(OC(=O)N(C)C[C@H]2OCc3cnnn3CCCC(=O)N([C@@H](C)CO)C[C@H]2C)cc1 | 0 | i | 6 | -1 | 0 | 0 | . | . | .
CN1C(=O)/C(=C/c2cccn2-c2ccc3ccccc3c2)C(=O)NC1=S | 0 | i | -2 | 0 | 1 | 18* | 6 | -29 | 30*
CC(NC(=O)N1CC1(C)C)c1ccccc1 (stereo unspecified) | 0 | i | 2 | -1 | 1 | 1 | . | . | .
COC(=O)C(C)Oc1cc(C)cc2oc(=O)c3c(c12)CCCC3 (stereo unspecified) | 7 | . | 2 | 0 | -1 | -1 | . | . | .
